Where “and” joins values, the source holds several entries; their conditions need not be identical. Equal values may be shown once. Results filed as inconclusive are left out. Some structures have more than one record in an assay (separate samples or runs), and their calls can disagree. Calls of active or inactive are those of the source. Unless noted, calls come from the whole dose curve; as a rule, active = well fitted curve in the direction sought with a large enough effect in the repeat runs; inconclusive = weak or mixed curves; inactive = no such curve, though single readings can be large; an effect the other way counts as inactive or inconclusive.

Experiment [1] can be described thus: qHTS assay to identify small molecule agonists of the hypoxia (HIF-1) signaling pathway - cell viability counter screen (AID 1224844; calls by dose curve; note: nearly all actives have a fitted effect of over 50% in size; note: potency is the fitted concentration of half-maximal effect). The procedure, abridged: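 Same wells as the HIF-1 reporter screen; ME-180 cells carrying HRE-bla, 17 hr treatment at 37C; CellTiter-Glo luminescence read after 30 min at room temperature.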
Experiment [2] in a line: qHTS assay to identify small molecule agonists of H2AX (AID 1224845; active = well fitted activation curve with a large enough effect in the signal ratio in the repeat runs, not every such curve was filed as active; the % refers to the signal ratio; note: potency is the fitted concentration of half-maximal effect). In outline:
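Wild-type CHO-K1 cells plated overnight, then exposed 3 hr at 37C to compounds at 15 concentrations (0.76% DMSO). Lysed, then HTRF anti-pH2AX(S139)-cryptate/anti-H2AX-d2 detection after 24 hr at room temperature; emissions 665 and 620 nm.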

Experiment [3] is described as follows: qHTS assay to identify small molecule agonists of H2AX - cell viability counter screen (AID 1224847; calls by dose curve; note: nearly all actives have a fitted effect of over 30% in size; note: potency is the fitted concentration of half-maximal effect). The procedure, abridged: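 Quantitative HTS viability measurement: CHO-K1 wild-type cells in serum (10% FBS) medium, short 3 hr drug exposure at 37C with 0.76% DMSO, CellTiter-Glo luminescent detection.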
Experiment [4] is described as follows: qHTS assay to identify small molecule antagonists of the estrogen related receptor (ERR) signaling pathway from Tox21 library (AID 1224848). Note: nearly all actives have a fitted effect of over 50% in size. Note: potency is the fitted concentration of half-maximal effect. The procedure, abridged:
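First, 2,000 ERR cells per well were plated and held 6 h at 37 C/5% CO2. Next, compounds in DMSO were pinned in and left 18 h at 37 C. Finally, ONE-Glo was added and luminescence read after 30 min at room temperature.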
On the technique in general: Quantitative high-throughput screening tests each substance at several concentrations.

The nature of experiment [5]: qHTS assay to identify small molecule agonists of the estrogen related receptor (ERR) signaling pathway from Tox21 library (AID 1224849; calls by dose curve; note: nearly all actives have a fitted effect of over 15% in size). The settings on record: ERR reporter cell line, ONE-Glo luciferase, 18 h. In outline:
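Reporter cells (ERR, NTP source) treated with Tox21 10K compounds 18 h, 37 C. Readout: ONE-Glo luminescence, 30 min RT.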

The nature of experiment [6]: qHTS RealTime-Glo MT Cell Viability Assay in HepG2 cells - 24 hour (AID 1224867). Note: nearly all actives have a fitted effect of over 50% in size. Note: potency is the fitted concentration of half-maximal effect. The procedure, abridged: (§1)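 Viability was tracked continuously by NanoLuc luminescence from prosubstrate reduced by living HepG2 cells, at successive time points over 40 h of compound exposure. Cells with reagent were preincubated 5 h at 37 °C before compound addition.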
Experiment [7] is described as follows: qHTS RealTime-Glo MT Cell Viability Assay in HEK293 cells - 32 hour (AID 1224868). Note: nearly all actives have a fitted effect of over 50% in size. Note: potency is the fitted concentration of half-maximal effect. The procedure, abridged: (§2)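 Viability tracked continuously by luminescence as live cells reduce a prosubstrate for NanoLuc; HEK293 cells preincubated 5 h, compound-treated at 37 C, and read at 0, 8, 16, 24, 32 and 40 h.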
The nature of experiment [8]: A CellTox Green Cytotoxicity Assay to monitor cytotoxicity in HEK293 cells - 0 hour (AID 1224869). Note: nearly all actives have a fitted effect of over 50% in size. In outline: (§3)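 Homogeneous no-lysis format: HEK293 cell suspension mixed with CellTox Green reagent, seeded, incubated 5 h at 37 C/5% CO2, then dosed by pintool with compound in DMSO.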
Experiment [9] is described as follows: qHTS RealTime-Glo MT Cell Viability Assay in HepG2 cells - 40 hour (AID 1224870). Note: nearly all actives have a fitted effect of over 50% in size. Note: potency is the fitted concentration of half-maximal effect. The procedure, abridged: (§4)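 HepG2 cells mixed with RealTime-Glo MT reagents (NanoLuc plus cell-permeant prosubstrate) were seeded at 600 cells/well, incubated 5 h at 37 C/5% CO2, then pinned with compounds in DMSO; nonlytic luminescence tracked viability during 40 h treatment.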

A short description of experiment [10]: A CellTox Green Cytotoxicity Assay to monitor cytotoxicity in HEK293 cells - 40 hour (AID 1224871). Note: nearly all actives have a fitted effect of over 45% in size. Note: potency is the fitted concentration of half-maximal effect. The procedure, abridged:
as §3

Experiment [11] is described as follows: qHTS RealTime-Glo MT Cell Viability Assay in HEK293 cells - 16 hour (AID 1224872). Note: nearly all actives have a fitted effect of over 50% in size. Note: potency is the fitted concentration of half-maximal effect. In outline: as §2
The nature of experiment [12]: qHTS RealTime-Glo MT Cell Viability Assay in HEK293 cells - 40 hour (AID 1224874). Note: nearly all actives have a fitted effect of over 50% in size. Note: potency is the fitted concentration of half-maximal effect. The note with it: RealTime-Glo luminescence; max response: stronger effect = lower value. In outline: (§5)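 Measured as luminescence from the same continuously cultured HEK293 wells at successive time points (0, 8, 16, 24, 32, 40 h) after compound addition. Reagent present from seeding; dosing at 5 h; incubation 37 C.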

Experiment [13] can be described thus: A CellTox Green Cytotoxicity Assay to monitor cytotoxicity in HEK293 cells - 24 hour (AID 1224875). Note: nearly all actives have a fitted effect of over 45% in size. Note: potency is the fitted concentration of half-maximal effect. In outline:
as §3

Experiment [14] is described as follows: A CellTox Green Cytotoxicity Assay to monitor cytotoxicity in HepG2 cells - 16 hour (AID 1224876). Note: nearly all actives have a fitted effect of over 45% in size. Note: potency is the fitted concentration of half-maximal effect. The procedure, abridged:
(§6)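 Fluorescent DNA-binding dye, 600 HepG2 cells/well, 5 h preincubation then compound in DMSO; same plates read at 0–40 h, 37 C.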

The nature of experiment [15]: qHTS RealTime-Glo MT Cell Viability Assay in HepG2 cells - 32 hour (AID 1224877). Note: nearly all actives have a fitted effect of over 55% in size. Note: potency is the fitted concentration of half-maximal effect. In outline: as §1
Experiment [16] can be described thus: A CellTox Green Cytotoxicity Assay to monitor cytotoxicity in HepG2 cells - 24 hour (AID 1224878). Note: nearly all actives have a fitted effect of over 45% in size. Note: potency is the fitted concentration of half-maximal effect. The procedure, abridged:
as §6

Experiment [17] in a line: A CellTox Green Cytotoxicity Assay to monitor cytotoxicity in HepG2 cells - 40 hour (AID 1224879). Note: nearly all actives have a fitted effect of over 40% in size. Note: potency is the fitted concentration of half-maximal effect. The procedure, abridged:
as §6

Experiment [18] can be described thus: qHTS RealTime-Glo MT Cell Viability Assay in HEK293 cells - 0 hour (AID 1224880). In outline:
as §5

Experiment [19] in a line: qHTS assay to identify small molecule agonists of the hypoxia (HIF-1) signaling pathway (AID 1224846; active = well fitted activation curve with a large enough effect in the signal ratio in the repeat runs, not every such curve was filed as active; the % refers to the signal ratio). In outline:
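In ME-180 cells bearing an HRE-bla construct, 17 h treatment with DMSO-dissolved compounds at 37C was followed by CCF4-AM loading to quantify reporter induction.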

A short description of experiment [20]: qHTS RealTime-Glo MT Cell Viability Assay in HepG2 cells - 8 hour (AID 1224873). Note: nearly all actives have a fitted effect of over 55% in size. Note: potency is the fitted concentration of half-maximal effect. In outline: as §4
% is set by controls: 0 for no effect and ±100 for the full control effect.

Regarding `O=C(NCNC(=O)NC1C(=O)NC(=O)N1CO)NC1C(=O)NC(=O)N1CO` (stereo not given), the Potency entry in experiment [1], in experiment [2], in experiment [3], in experiment [4], in [6] and in [7] was “inactive” in each case. Also, the Potency result in [8], in experiment [9], in [10], in experiment [11], in experiment [13] and in [14] was “inactive” throughout. The Potency result in experiment [15], in [16] and in experiment [17] was “inactive” each time. In addition, the activity change, positive = activation in experiment [5] (at 92.4 µM (top of the series)) was 3.53% (inactive). Also, the max response in [12] was 4.4% (inactive). Moreover, the call in [18] was inactive.

Turning to `O=C1c2ccccc2C(=O)N1SC(Cl)(Cl)Cl`, the Potency is 3.83 µM (active) and 7.76 µM (active) in experiment [1]; 9.93 µM (active) and 16 µM (active) in experiment [2]; 12.5 µM (active) in [3]; 30.2 µM (active) and 30.6 µM (active) in [4]; 34.2 µM (active) and 13.8 µM (active) in [6]; 6.82 µM (active) and 6.92 µM (active) in [7]. The Potency in experiment [9] was 34.2 µM (active) and 15.5 µM (active); in experiment [10] it was 10.8 µM (active) and 11 µM (active); in experiment [11], 3.42 µM (active) and 3.89 µM (active); in experiment [12], 6.82 µM (active) and 9.77 µM (active); in [14], 43 µM (active) and 54.9 µM (active); in experiment [15], 34.2 µM (active) and 13.8 µM (active). The Potency in experiment [16] was 34.2 µM (active) and 21.9 µM (active); in experiment [17], 21.6 µM (active) and 12.3 µM (active). Further, in experiment [5] (at 92.4 µM (top of the series)), the activity change, positive = activation was -68.2% (inactive) and -64.1% (inactive). Moreover, the call in experiment [18] was inactive.

For the compound `C=CCc1ccc(OC(=O)Cc2ccccc2)c(OC)c1`, the Potency entry in experiment [1], in [2], in experiment [3], in [6], in [9] and in experiment [10] was “inactive” throughout. The Potency result in experiment [20], in experiment [13], in [14], in experiment [15] and in [16] was “inactive” in each case. The compound was called inactive in [19] and in [18].

Turning to `CCC(C)(C)O`, the Potency entry in [1], in [2], in experiment [3], in experiment [6], in experiment [7] and in experiment [8] was “inactive” in each case. The Potency result in experiment [9], in experiment [10], in experiment [11], in experiment [20], in experiment [13] and in experiment [14] was “inactive” in each case. Also, the Potency entry in experiment [15], in experiment [16] and in experiment [17] was “inactive” in each case. Moreover, the max response in experiment [12] is 6.83% (inactive). Further, the result in experiment [18] was inactive.

Regarding `CCC1(C2=NCCN2)Cc2ccccc2O1` (stereo not given), the Potency result in experiment [1], in experiment [2], in experiment [3], in experiment [4], in experiment [6] and in experiment [7] was “inactive” throughout. The Potency result in experiment [8], in experiment [9], in experiment [10], in [11], in [20] and in experiment [13] was “inactive” each time. Also, the Potency result in experiment [14], in [15], in experiment [16] and in experiment [17] was “inactive” in each case. The activity change, positive = activation in experiment [5] (at 42.5 µM (top of the series)) is 5.71% (inactive). Further, in experiment [12], the max response is 7.14% (inactive). Besides, in experiment [18], the compound was called inactive.

With `CC(C)(C)CC(C)(C)c1ccc(O)cc1`, the Potency in experiment [1] was 38.9 µM (active) and inactive; in experiment [2] it was 89.8 µM (active); in [3], 4.5 µM (active) and 39.1 µM (active); in experiment [6], 46.2 µM (active) and inactive; in [9], 49 µM (active) and inactive; in experiment [10], 30.9 µM (active) and 21.3 µM (active). The Potency in experiment [11] is 12.3 µM (active); in [20] it was 21.9 µM (active); in experiment [13], 13.8 µM (active) and 21.3 µM (active); in [14], 27.5 µM (active) and 10.7 µM (active); in experiment [15] it was 43.6 µM (active) and inactive; in experiment [16], 19.5 µM (active) and 13.4 µM (active). The Potency in [17] was 17.4 µM (active) and 15.1 µM (active). In addition, the Potency entry in experiment [7] and in [8] was “inactive” throughout. Besides, the max response in experiment [12] is -17% (inactive). The compound was classed as inactive in [18].

In the case of `Clc1ccc2ccccc2c1`, the Potency result in experiment [1], in experiment [2], in [3], in experiment [6], in experiment [8] and in [9] was “inactive” throughout. Also, the Potency entry in [20], in experiment [14], in [15], in experiment [16] and in [17] was “inactive” in each case. In addition, the outcome in experiment [19] and in [18] was inactive. In experiment [13], the Potency is 50.5 µM (active).

Consider `C1CCNCC1`, for which the Potency result in experiment [1], in experiment [2], in experiment [3], in [6], in experiment [7] and in [9] was “inactive” each time. In addition, the Potency result in experiment [10], in [11], in experiment [20], in experiment [13], in experiment [14] and in experiment [15] was “inactive” each time. Besides, the Potency entry in experiment [16] and in experiment [17] was “inactive” in each case. The result in experiment [19] and in experiment [18] was inactive. Further, the max response in [12] is 0.2% (inactive).

Consider `CC[N+]1(C)CCCC(OC(=O)C(O)(c2ccccc2)c2ccccc2)C1` (stereo not given), for which the Potency result in [1], in experiment [2], in [3], in [4], in experiment [6] and in experiment [7] was “inactive” each time. For the same compound, the Potency entry in [9], in [10], in experiment [11], in experiment [20], in experiment [13] and in [14] was “inactive” in each case. In addition, the Potency entry in [16] and in [17] was “inactive” each time. The activity change, positive = activation in [5] (at 42.5 µM (top of the series)) is 6.13% (inactive). The max response in [12] is 1.3% (inactive). Moreover, the call in experiment [18] was inactive.

On to `COc1cc(CC#N)cc(OC)c1OC`, for which the Potency result in experiment [1], in [2], in experiment [3], in experiment [6], in experiment [7] and in [8] was “inactive” each time. Moreover, the Potency entry in [9], in [10], in experiment [11], in [20], in experiment [13] and in experiment [14] was “inactive” throughout. In addition, the Potency entry in experiment [15], in experiment [16] and in experiment [17] was “inactive” each time. Further, in [12], the max response is 0.767% (inactive). In addition, the outcome in experiment [18] was inactive.

For the origin of these results see PubChem BioAssay (Tox21).
